The whole screen tested about 190,000 compounds, of which about 810 (0.43%) were called active. No stated cut-off is given here; in the data, active means inhibition above about 50%; inactive means the rest. This excerpt belongs to a sample that is enriched for actives.

Mannose-6-phosphate isomerase (Homo sapiens), sequence (P34949 whole entry, looked up): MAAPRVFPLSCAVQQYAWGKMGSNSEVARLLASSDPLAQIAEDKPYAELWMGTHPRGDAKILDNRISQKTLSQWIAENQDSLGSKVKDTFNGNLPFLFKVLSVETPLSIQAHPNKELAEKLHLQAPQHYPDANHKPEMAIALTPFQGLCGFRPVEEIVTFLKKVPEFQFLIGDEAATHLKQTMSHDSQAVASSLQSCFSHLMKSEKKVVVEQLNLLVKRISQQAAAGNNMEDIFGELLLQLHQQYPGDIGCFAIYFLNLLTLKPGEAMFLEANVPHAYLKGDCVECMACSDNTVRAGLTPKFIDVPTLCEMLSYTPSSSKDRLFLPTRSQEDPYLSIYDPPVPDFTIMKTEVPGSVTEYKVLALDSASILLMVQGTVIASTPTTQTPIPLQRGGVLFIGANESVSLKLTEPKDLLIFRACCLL

The assay has as its target Mannose-6-phosphate isomerase (Homo sapiens) (UniProt P34949). Kind of assay: MPI enzyme activity inhibition – biochemical, fluorescence intensity, coupled assay, primary screen (AID 1209).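 Further: plate controls were DMSO vehicle for no effect and wells lacking substrate for full effect.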 To be noted: purified PMI enzyme, at 20 µM, stronger effect = higher value.
In general, inhibition refers to the drop in the measured response relative to a control, in per cent. As to `COc1cc(/C=C(\NC(=O)c2ccccc2)C(=O)Nc2cccc(O)c2)c([N+](=O)[O-])cc1OC`, the inhibition is 9.6% (inactive).
As for `COc1ccc(N2C(=O)CSCC2=O)cc1OC`, the figure is 1.2% (inactive); as for `Cc1ccc(C2=[N+]([O-])C3(CCCCC/C3=N\NC(N)=O)N(O)C2(C)C)o1` (configuration not stated), -4.7% (inactive).
As for `CC(=O)NC1=NN(C(C)=O)C(c2ccccc2)S1` (configuration not stated), the inhibition is 10.4% (inactive).
`COc1cc(C(=O)N/N=C(\C)c2ccc3c(c2)OCO3)cc(OC)c1OC`: the inhibition is 2.6% (inactive).
The value for `CCO/N=C(\C)c1c(O)c(CC)c(-c2ccccc2)n(-c2ccccc2)c1=O` was 9.9% (inactive).
As for `N#Cc1nc(COc2ccccc2)oc1NCCCn1ccnc1`, the figure is 0.3% (inactive); as for `CCOC(=O)Cc1csc(NC(=O)NC2(C(F)(F)F)Oc3ccc(Cl)cc3O2)n1` (configuration not stated), 51.8% (active); as for `Cc1cc(NC(=O)CSc2ncnc3ccccc23)no1`, 15.8% (inactive).
Take `C[n+]1ccc(/C=C/c2ccccc2O)c2ccccc21`: the inhibition is 12.3% (inactive).
In the case of `COc1ccc(-c2nc(SC(CC(=O)NCCN3CCOCC3)c3cccs3)n[nH]2)cc1` (configuration not stated), the inhibition was 2.7% (inactive).
In the case of `CCn1c(SCC(=O)N/N=C/c2ccc(C)o2)nnc1-c1ccc(C)cc1`, the inhibition is 0.6% (inactive).
The value for `O=C(C(=O)N1CCN(c2ccc(F)cc2)CC1)N1CCCCC1` was 9.4% (inactive).
The value for `Oc1ccc(CN2CCN(c3ccccc3)CC2)c2cccnc12` was 35.3% (inactive); that for `O=C(Cc1ccccc1)Nc1ccccc1C(=O)O` was -3% (inactive).
For `COCCCNC(=O)CCC(=O)NNc1nc2ccccc2c2nc(C)nn12`, the inhibition is -1.5% (inactive).
As for `Cc1nn(CC(=O)NCCc2ccccc2)c(C)c1[N+](=O)[O-]`, the figure is 2.6% (inactive); as for `CCCNc1nc2c(c(=O)n(C)c(=O)n2C)n1Cc1ccc(F)cc1`, 15.7% (inactive).
For the compound `Cc1ccc(C(=O)Nc2ccc(Cl)cc2C)c(Cl)c1`, the inhibition is -5.9% (inactive).
As for `O=C1C2C3C=CC(CNS(=O)(=O)c4ccccc4[N+](=O)[O-])(O3)C2C(=O)N1c1ccccc1` (configuration not stated), the figure is -34.8% (inactive).
As for `COC(=O)Cc1cn(-c2ncc(C(F)(F)F)cc2Cl)c2ccccc12`, the figure is 1.6% (inactive); as for `Cc1ccc(NC(=O)c2ccc(N/N=C/c3cccc(O)c3)c([N+](=O)[O-])c2)cc1`, 5.1% (inactive); as for `O=C(COC(=O)/C=C/c1ccc([N+](=O)[O-])cc1)NC(c1ccccc1)c1ccccc1`, 13% (inactive).
Regarding `CC(=O)NC1C(=O)N=C(SCC(=O)Nc2sc3c(c2C#N)CCCCCC3)NC1=O` (configuration not stated), the inhibition is 66.1% (active).
The value for `Cc1ccc2nc(-c3cccnc3SCC(=O)N3c4ccccc4CC3C)[nH]c2c1` (configuration not stated) was 9.6% (inactive).
The value for `Cc1nc2ccccc2c(=O)n1/N=C/c1cn(-c2ccccc2)nc1-c1cccs1` was -10.8% (inactive).
As for `Cc1ccc(C)c(NC(=S)N(Cc2ccc(Cl)cc2)Cc2ccc(C(=O)O)cc2)c1`, the figure is -4.3% (inactive).
For the compound `CC(C)c1ccc(S(=O)(=O)/N=C2/C=CC(=O)c3ccccc32)cc1`, the inhibition is 34.5% (inactive).
The value for `O=c1[nH]c2cc3c(cc2cc1CN(Cc1cccnc1)C(=S)NCc1ccco1)OCO3` was 53.9% (active); that for `CC(=O)Nc1ccccc1C(=O)C(=O)Nc1ccc(C)c(F)c1` was 19.9% (inactive).
As for `Cc1ccc(Cn2c(=O)sc3ccccc3c2=O)cc1`, the figure is 18.9% (inactive); as for `Cc1cc(C(C)(C)C)c(O)c(C(C)(C)C)c1`, 0% (inactive).
As for `COc1cc(-c2nnc(SCc3ccccc3Cl)o2)cc(OC)c1OC`, the figure is 23.4% (inactive); as for `CC(C)Oc1ccc(OCCn2c(=S)[nH]c3c(N)ncnc32)cc1`, 54.9% (active).
As for `COc1ccc(Br)cc1C1CC(=O)N2CN(C)CSC2=C1C#N` (configuration not stated), the inhibition is 27.6% (inactive).
The value for `Cc1nccn1CC(=O)N/N=C/c1ccc(O)c(O)c1` was 64.4% (active); that for `Cc1ccsc1/C=C/C(=O)O` was -2.7% (inactive).
The value for `CC1(C)CC2(CC(c3ccccc3)c3ccc(O)cc3O2)NC(=S)N1` (configuration not stated) was -4.8% (inactive).
As for `CC1CCCC/C1=N\NC(=S)Nc1ccccc1` (configuration not stated), the figure is -33.2% (inactive); as for `O=C(NCc1ccccn1)Nc1cccc(NC(=O)NCc2ccccn2)c1`, 14.5% (inactive).
In the case of `CCOC(=O)CC1C(=O)NCCN1C(=O)c1cccc(C(F)(F)F)c1` (configuration not stated), the inhibition was -0.3% (inactive).
The value for `CCOC(=O)C1CCCN(Cc2cc(=O)oc3cc(C)ccc23)C1` (configuration not stated) was -10.2% (inactive); that for `COCCCn1c(-c2ccco2)nc2ccccc2c1=O` was -0.1% (inactive); that for `Oc1ccc2ccccc2c1/C=N/Nc1nnc(-c2ncc[nH]2)c2ccccc12` was -2.3% (inactive).
`O=C(N/C(=C\c1cccnc1)C(=O)N1CCOCC1)c1ccco1`: the inhibition is -15.9% (inactive).
As for `Cc1cccc(NC(=O)c2ccc(NCC3CCCO3)c([N+](=O)[O-])c2)c1` (configuration not stated), the figure is 2% (inactive).
With `O=C(CSCc1ccc(Cl)cc1)Nc1ccc(S(=O)(=O)N2CCOCC2)cc1`, the inhibition was 11.5% (inactive).
The value for `CCCOc1ccc(C2NC(=S)NC(C)=C2C(=O)c2ccccc2)cc1OC` (configuration not stated) was -34.6% (inactive).
The value for `O=C(CCc1ccccc1)NC(=S)NCc1ccco1` was 7.5% (inactive); that for `N#Cc1c(NCCCO)nc(NCc2ccccc2)c2c1CCN(Cc1ccccc1)C2` was 56.3% (active).
As for `CCOC(=O)N1CCN(C(=O)c2ccc(S(=O)(=O)NCc3ccco3)cc2)CC1`, the figure is -4.2% (inactive).
With `O=c1cc(O)c2sc(Nc3cccc(C(F)(F)F)c3)nc2[nH]1`, the inhibition is 52.4% (active).
With `Cc1cc(N/N=C\c2ccccc2)nc(-c2ccccc2O)n1`, the inhibition is 17.7% (inactive).
Turning to `COc1ccccc1-n1c(=S)[nH]c2c(sc(=S)n2-c2ccccc2)c1=O`, the inhibition was -4.5% (inactive).
As for `Oc1ccc(Cl)cc1C=Nc1ccc2c3c(cccc13)CC2`, the figure is 50.8% (active); as for `COCCN(CCOC)c1nc(N)c2c(N)nc3c(c2c1C#N)CC(=O)N3Cc1ccc(Cl)cc1`, 20.6% (inactive).
As for `O=C(Cc1ccc(F)cc1)OCC(=O)c1cc2ccccc2o1`, the figure is 9% (inactive).
The value for `CCOC(=O)c1c(C)oc2c1c(C(c1ccccc1)N1CCOCC1)c(O)c1ccccc12` (configuration not stated) was 37% (inactive); that for `O=C(CSc1ncccn1)N1CCN(C(c2ccccc2)c2ccccc2)CC1` was 20.8% (inactive).
`CCCCN(CC)c1nc(N)c2c(N)nc(OCC)cc2c1C#N`: the inhibition was 37.5% (inactive).
The value for `COc1ccc(-c2cc(C(=O)Nc3cc(S(=O)(=O)N4CCOCC4)ccc3N3CCOCC3)c3ccccc3n2)cc1` was -22.7% (inactive); that for `O=C(O)c1ccc2nc(-c3ccccc3)sc2c1` was -10.7% (inactive); that for `Cc1cc(C)nc(SCC(=O)c2ccc([N+](=O)[O-])cc2)n1` was -11.2% (inactive).
The value for `Clc1ccc(C2=CC(c3ccco3)n3ncnc3N2)cc1` (configuration not stated) was -12.4% (inactive); that for `COc1ccc(/C=C(\C#N)C(=O)OCCNC(=O)c2ccncc2)cc1` was 67.7% (active); that for `Cc1ccc(C2=NN(C(=S)Nc3ccccc3)C(c3ccco3)C2)cc1` (configuration not stated) was 8.2% (inactive).
The value for `Nc1[nH]c(=S)[nH]c(=O)c1-c1ccccc1` was 21.9% (inactive); that for `CCc1cc(C(=O)Cc2cnn(-c3ccccc3)c2)c(O)cc1O` was 11.4% (inactive); that for `O=C(CCCN1C(=O)/C(=C/c2ccccc2)SC1=S)Nc1ccc(O)cc1` was 73% (active).
Consider `CCN(CC)C(=O)C1=C(C)NC(=S)NC1c1cccs1` (configuration not stated), for which the inhibition was -9% (inactive).
The value for `COCC(C)NC(=O)NC1(C(F)(F)F)Oc2ccc(Cl)cc2O1` (configuration not stated) was 22.8% (inactive); that for `CCN(CC)c1ccc(NC(=O)c2ccccc2Br)cc1S(=O)(=O)Nc1ccccc1OC` was 63.9% (active); that for `Cc1cc(SCC(=O)N/N=C/c2ccc(O)cc2O)c(C)cc1Br` was -12.7% (inactive).
As for `CCCCCCc1nc2c(=O)[nH]c3ccccc3c2o1`, the figure is 6.6% (inactive); as for `Cc1occc1C(=O)Nc1nnc(-c2cccs2)s1`, 6.2% (inactive); as for `OCCNCc1cc(Br)ccc1OCc1ccc(Cl)cc1`, 10.8% (inactive).
As for `CCOC(=O)N1CCN(Cc2ccc(O)c3ncccc23)CC1`, the figure is 59.9% (active); as for `CCN(CC)c1ccc(/C=N/N=C(c2ccccc2)c2ccccc2)c(O)c1`, 0.4% (inactive); as for `CSC1=N/C(=C\c2cccc(F)c2)C(=O)S1`, -4.9% (inactive).
Regarding `Cc1ncc(CO)c(/C=N/NC(=O)c2ccc(Br)cc2)c1O`, the inhibition was 15.7% (inactive).
As for `CCSc1nnc(N)s1`, the figure is -0.6% (inactive); as for `COC(=O)c1ccc(C(=O)OC)c(NC(=O)COC(=O)c2ccc(OC)c(OC)c2OC)c1`, 7.2% (inactive).
As for `O=C(c1ccc([N+](=O)[O-])cc1)N1CCN(C(=O)c2ccco2)CC1`, the figure is 1.1% (inactive); as for `Cc1cc(Oc2ccccc2)nc(SCC(N)=O)n1`, -2% (inactive).
As for `COCCNC(=S)Nc1cccc2cnccc12`, the figure is 17.7% (inactive); as for `O=C(CCc1ccc(S(=O)(=O)N2CCOCC2)cc1)N/N=C/c1ccc(O)c(O)c1O`, 57.6% (active); as for `CCOc1cc(/C=C2/C(=O)N(c3ccccc3)N=C2C)ccc1OC(=O)c1cccs1`, 13.1% (inactive).
Turning to `O=C(N/N=C\c1ccc(-c2ccccc2[N+](=O)[O-])o1)C1COc2cc3ccccc3cc2O1` (configuration not stated), the inhibition was 70.2% (active).
Turning to `O=C(CCN1C(=O)C2CC=C(Cl)CC2C1=O)NC1CCCCC1` (configuration not stated), the inhibition was -7.8% (inactive).
As to `Cc1ccc(C)c(N(CC(=O)N/N=C/c2ccc(-c3ccc([N+](=O)[O-])cc3)o2)S(=O)(=O)c2ccccc2)c1`, the inhibition was 10.6% (inactive).
As to `O=C(NC1CCCCCC1)C(=S)N1CCCC1`, the inhibition was 4.7% (inactive).
As for `CCc1ccc(NC(=S)Nc2ccc(S(=O)(=O)Nc3ncccn3)cc2)cc1`, the figure is -1.7% (inactive); as for `C=CCn1c(SCC)nc2sc3c(c2c1=O)CCc1ccccc1-3`, 7.8% (inactive); as for `Cc1ccc(O)c(C=Nc2cc(C)ccc2O)c1`, 23.1% (inactive).
As for `c1ccc(OCc2nnc3sc(-c4cccs4)nn23)cc1`, the figure is 65.5% (active); as for `O=C(NCCCn1ccnc1)c1cc(-c2ccc(Br)cc2)on1`, -3.5% (inactive); as for `O=C(CSc1ccc2c(c1)OCCO2)Nc1cccc(S(=O)(=O)N2CCCCC2)c1`, 12.6% (inactive).

For the origin of these results see PubChem BioAssay AID1209 (Sanford-Burnham Center for Chemical Genomics, 2008).
